Screening data (PubChem)
Shown are actives, neighbours in structure and some others; about 12% of the full set was active somewhere.
CHX counter: counter-screen for Shiga toxin inhibitors: cycloheximide protein synthesis inhibition; cell reporter, cycloheximide protein synthesis inhibition counterscreen; max response, %; 12% of 300,000 active; in the data active = max response mostly above about 13%, no sharp cut-off; inactive = mostly below about 14%; note: read at 38.3 µM for the half of the compounds with a filed dose
Lassa entry inh: inhibitors of Lassa virus binding or cell entry; Lassa virus pseudotype entry inhibition, cell reporter; 1.2% of 300,000 active; Potency, µM (doses to about 37.9 µM), usual class: inhibitors; calls by dose curve; tested in HEK293 cells; note: nearly all actives have a fitted effect of over 50% in size
Shiga toxin inh: blocks Shiga toxin action in Vero cells | 9.2% of 290,000 active | inhibition, % at 38.7 µM | AID 2315 | Vero cells, Shiga toxin protein synthesis inhibition reporter; in the data active = inhibition mostly above about 28%, no sharp cut-off; inactive = mostly below about 43%
Marburg entry inh: Marburg virus entry inhibition; Marburg virus pseudotyped entry inhibition, cell reporter; Potency, µM (series often up to 37.8 µM), hits mostly inhibitors; 1.8% of 300,000 active; calls by dose curve; tested in HEK293 cells
Of the large screens only hits and unclear results are named; the others gave an inactive call.

Cc1ccc(C)c(C(=O)COC(=O)C2CCN(c3ccc(C(F)(F)F)cn3)CC2)c1	none (no result: CHX counter, Shiga toxin inh)
CC(C)(C)C1CCc2c(sc3c2C(=O)NC(c2ccco2)N3)C1 (stereo not drawn)	CHX counter 34, Shiga toxin inh 74, Marburg entry inh inconclusive
CCC(=O)c1cn(CC(=O)NCc2cccnc2)c2ccccc12	none
O=C(Cc1ccc(N(CCCl)CCCl)cc1)NC(Cc1ccc(Cl)cc1)C(=O)O (stereo not drawn)	none (no result: Lassa entry inh, Marburg entry inh)
Cc1nc(SCc2cccc(Oc3ccccc3)c2)n[nH]1	CHX counter 46.5, Lassa entry inh inconclusive
CN1CCN(Cc2c(C(=O)N/N=C/c3cccc(Br)c3)nnn2-c2nonc2N)CC1	none (no result: Lassa entry inh, Marburg entry inh)
CS(=O)(=O)N(CC(=O)N1CCN(Cc2ccc3c(c2)OCO3)CC1)Cc1ccc(Cl)cc1	Lassa entry inh 9.2µM
O=C(Nc1ccc(Br)cc1F)c1ccncc1	CHX counter 25, Shiga toxin inh 56
COc1ccc2nc(NC(=S)N(C)C)sc2c1	CHX counter 47, Lassa entry inh inconclusive, Shiga toxin inh 68, Marburg entry inh 10µM
COc1cc(OC)c(NC2(c3ccccc3)C(=O)c3ccccc3C2=O)cc1Cl	none (no result: CHX counter, Shiga toxin inh, Marburg entry inh)
Cc1ccccc1C(=O)N1CCc2cc(-c3csc(NC(=O)CN4CCCC4)n3)ccc21	Lassa entry inh inconclusive, Marburg entry inh inconclusive
CC(/C=C/c1ccccc1)=N\NC(=O)c1ccc(Br)cc1	Lassa entry inh inconclusive
CCc1ccc(NC(=O)C2CCCCC2C(=O)O)cc1 (stereo not drawn)	none
O=C(NCCCN1CCN(c2ccc(F)cc2)CC1)c1ccc2nc(Cc3ccccc3)oc2c1	none (no result: CHX counter, Shiga toxin inh, Marburg entry inh)
S=C(NCCCN1CCOCC1)NC1CC1	none (no result: Lassa entry inh, Marburg entry inh)
CC(C)n1c(/C=C/c2ccccc2)nc2ccccc21	CHX counter 30, Shiga toxin inh 79, Marburg entry inh inconclusive
CC(C)ON(CC(=O)NO)S(=O)(=O)c1ccc(-c2ccccc2)cc1	none (no result: Lassa entry inh, Marburg entry inh)
Cc1ccc(S(=O)(=O)Nc2ccc(-c3ccc(N4CCCCCC4)nn3)cc2)cc1C	none (no result: CHX counter, Shiga toxin inh, Marburg entry inh)
Fc1cccc2sc(Nc3nc4cc5c(cc4s3)OCO5)nc12	CHX counter 70.4, Lassa entry inh inconclusive, Shiga toxin inh 116.2, Marburg entry inh inconclusive
O=C(Nc1ccccc1Cl)c1ccccc1Cl	none
CN(C)C(=O)COc1ncnc2sc(-c3ccccc3)cc12	CHX counter 28.2, Shiga toxin inh 72.3 (no result: Lassa entry inh, Marburg entry inh)
Cc1cccc(-c2nsc(SCC(=O)NCc3ccco3)n2)c1	CHX counter 22.7
CCCn1c(/C=C/c2ccccc2)nc2ccccc21	CHX counter 26, Shiga toxin inh 106
Cc1ccccc1NC(=S)N1CCCN(Cc2ccc(F)cc2)C1	none (no result: Lassa entry inh, Marburg entry inh)
CC1CCCC(NC(=O)/C=C/c2c(F)cccc2Cl)C1C (stereo not drawn)	none (no result: CHX counter, Shiga toxin inh)
COC(=O)C1CCCCN1C(=O)CCc1nnc(CCc2c[nH]c3ccccc23)o1 (stereo not drawn)	none (no result: Lassa entry inh, Marburg entry inh)
CS(=O)(=O)N1CCC(Oc2ccccc2C(=O)N2CCC[C@H]2CO)CC1	CHX counter 16.6
COc1ccc(-c2nc(SCC(=O)NC3CCCCC3)n[nH]2)cc1	CHX counter 23.6 (no result: Lassa entry inh, Marburg entry inh)
Cc1ccc(/C=C/c2nnc(-c3cccs3)o2)cc1	CHX counter 46, Lassa entry inh 10µM, Shiga toxin inh 48, Marburg entry inh 12µM
O=C(O)CSc1nnc(-c2ccccc2)o1	none
Cc1ccc(Nc2nc(N)nc(CSC(=S)N3CCOCC3)n2)cc1	CHX counter 46.2, Lassa entry inh inconclusive, Shiga toxin inh 96.1
O=C(COC(=O)c1cccnc1Cl)Nc1ccc2c(c1)OCO2	CHX counter 32, Shiga toxin inh 97
O=C(Nc1ccc(F)cc1)C(=O)C1C(=O)Nc2ccccc21 (stereo not drawn)	Shiga toxin inh 55 (no result: Lassa entry inh, Marburg entry inh)
CCN(C(=O)c1ccc2c(Cl)c3c(nc2c1)CCC3)c1cccc(C)c1	CHX counter 22.1, Lassa entry inh inconclusive, Marburg entry inh inconclusive
Cc1c(C2Nc3ccccc3C(=O)N2O)cnn1C (stereo not drawn)	CHX counter 17, Lassa entry inh inconclusive
Cc1onc(-c2c(Cl)cccc2Cl)c1CO/N=C(\C#N)c1c(Cl)cccc1Cl	Marburg entry inh inconclusive
Cc1ccc2[nH]c3c(=O)n(CC(=O)NCCCN4CCN(c5ccc(F)cc5)CC4)ncc3c2c1	none
Cc1ccc2oc(-c3cccc(NC(=S)NC(=O)/C=C/c4ccco4)c3)nc2c1	CHX counter 51.6, Lassa entry inh inconclusive, Shiga toxin inh 68.7, Marburg entry inh inconclusive
COc1cccc(-c2cc(C(=O)Nc3cccc(O)c3)no2)c1	Lassa entry inh 6.51µM, Marburg entry inh 4.61µM
CCC(=O)N1CCCN(S(=O)(=O)c2ccc(C)cc2)C1c1ccc(OC)cc1 (stereo not drawn)	none
Cc1cc(Cl)ccc1NS(=O)(=O)c1c(C(=O)N2CCCCCC2)c(C)n(C)c1C	none (no result: CHX counter, Shiga toxin inh, Marburg entry inh)
Cc1ccc(C(=O)c2ccccc2C(=O)OCC(=O)Nc2ccc(SC(F)F)cc2)cc1	CHX counter 16, Lassa entry inh 11µM, Marburg entry inh inconclusive
Cn1c(SCc2ccc(F)cc2)nnc1-c1cnccn1	CHX counter 20, Shiga toxin inh 61 (no result: Lassa entry inh, Marburg entry inh)
Cc1ccccc1NC(=S)NNc1ncc(C(F)(F)F)cc1Cl	Marburg entry inh inconclusive
CCc1nc2cc(Cl)c(Cl)cc2nc1CC	none
OCCN(Cc1nc(-c2ccc3c(c2)OCO3)no1)Cc1cccs1	Shiga toxin inh 36 (no result: Lassa entry inh, Marburg entry inh)
O=C(CCS(=O)(=O)c1cccs1)N1CCN(c2ccc(F)cc2)CC1	CHX counter 41.2, Shiga toxin inh 79.0, Marburg entry inh inconclusive
O=C(Nc1nc(-c2ccccn2)cs1)C1CC(=O)N(c2ccc3c(c2)OCCO3)C1 (stereo not drawn)	CHX counter 24.5, Marburg entry inh inconclusive
CCCOc1ccc(/C=N/NC(=O)c2c(-c3ccccc3)noc2C)cc1OC	none (no result: Lassa entry inh, Marburg entry inh)
CCOC(=O)c1cnn(-c2nc(C)cc(C)n2)c1N	none
c1ccc(-c2n[nH]c(-c3ccccn3)n2)cc1	CHX counter 24.2, Lassa entry inh inconclusive, Marburg entry inh inconclusive
COc1ccc(CCCc2nnc(SCC(=O)Nc3cc(F)ccc3C)o2)cc1	none (no result: CHX counter, Shiga toxin inh)
COc1ccc(-c2csc(Nc3ncccc3C)n2)cc1OC	CHX counter 33.8, Lassa entry inh inconclusive, Shiga toxin inh 139.1
Fc1ccc(CCNC(=S)Nc2ccc(F)c(Cl)c2)cc1	Lassa entry inh inconclusive
O=C(C1CC(=O)N(c2ccc(Cl)cc2)C1)N1CCC(c2nc3ccccc3[nH]2)CC1 (stereo not drawn)	none (no result: CHX counter, Shiga toxin inh)
COc1ccc(C(=O)OCC(=O)c2ccc(Br)s2)c(OC)c1	Lassa entry inh inconclusive (no result: CHX counter, Shiga toxin inh)
CC(C)(C)NC(=O)c1nn(Cc2ccccc2)c(=O)c2ccccc12	Lassa entry inh inconclusive
CC(C)C[C@@H](CSc1ccccc1)N1CCN(C)CCC1=O	CHX counter 17.6 (no result: Lassa entry inh, Marburg entry inh)
COc1ccc(-c2ccnc(-c3ccc(O)cc3)n2)cc1	CHX counter 24.5, Lassa entry inh inconclusive, Marburg entry inh inconclusive
Fc1ccc(-c2nn3ncccc3c2-c2ccnc(Nc3ccc4c(c3)OCCO4)n2)cc1	Lassa entry inh 7.91µM (no result: CHX counter, Shiga toxin inh, Marburg entry inh)
O=C(CSc1nc2cc(Cl)ccc2o1)c1cccs1	CHX counter 23, Lassa entry inh inconclusive
O=C(OCc1cn([C@H]2C[C@H](c3ccccc3)N(C(=O)C3CCCCC3)C[C@H]2O)nn1)c1ccccc1	none (no result: CHX counter, Shiga toxin inh, Marburg entry inh)
COc1ccc2c(c1)CCc1sc(NC(=O)c3ccc(Br)cc3)nc1-2	none (no result: CHX counter, Shiga toxin inh, Marburg entry inh)
COCC(=O)N(Cc1cc2cc(OC)ccc2[nH]c1=O)c1ccccc1	CHX counter 16.4
Cc1ccccc1C(=O)NC(=S)Nc1sc2c(c1C#N)CCCC2	none
CCOC(=O)c1sc(NC(=O)CCN2CCN(C)CC2)c(C(=O)OCC)c1C	Lassa entry inh 11µM
COc1ccc(C)cc1NC(=O)C(=O)N1CCCC1	none
